Seven compounds from PubChem BioAssay (EPA / NIEHS) can be followed below.

Records with an inconclusive call do not appear. Active and inactive are the calls of the source. The calls were made as follows, unless noted: active = hit-call score of the fitted dose curve at least 0.9, where 1 is the maximum; inactive = score below 0.9.

The target of assay [1] is human Vitamin D Receptor (VDR), VDR (gene 7421) (UniProt P11473). The assay is described as follows: ATG_VDR_TRANS: Attagene TRANS-FACTORIAL HepG2 Assay for human Vitamin D Receptor (VDR) (AID 2283022; active = hit-call score of the fitted dose curve at least 0.9, where 1 is the maximum). A digest of the protocol: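 HepG2 cells were transiently transfected with GAL4-UAS reporter units and a chimeric VDR-Gal4 construct, then dosed for 24 hours. Reporter mRNA was quantified by RT-PCR, fluorescent labeling, HpaI digestion and capillary electrophoresis; gain of signal analysed vs DMSO.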

The nature of assay [2]: BSK_3C_SRB: Viability Assessment in the BioMAP Diversity Plus: 3C Assay (AID 2283023).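 Also: fitted both ways against DMSO so a hit may be signal rise or drop.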 The following applies: primary human endothelial cells (HUVEC). The procedure, abridged:
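Human umbilical vein endothelial cells in the 3C system, treated 24 h. Total protein measured by 0.1% sulforhodamine B staining after 10% TCA fixation, read at 560 nm; bidirectional fit versus DMSO.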

Read-out in assay [3]: Matrix Metallopeptidase 1 (MMP1), MMP1 (gene 4312)
Put plainly: BSK_BE3C_MMP1: BioMAP Diversity Plus: BE3C Assay for Matrix Metallopeptidase 1 (MMP1) Biomarker Activity (AID 2283024). Particulars: primary human bronchial epithelial cells; actives raise or lower the signal. A digest of the protocol:
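Dose cells, wait 24 h, run MMP1 ELISA; cells are human bronchial epithelial primaries. Both increases and decreases relative to DMSO counted.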

Assay [4] can be described thus: BSK_3C_Vis: BioMAP Diversity Plus: 3C Assay for Morphology Visualization (AID 2283025).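 Also: fitted both ways so gain or loss versus DMSO counts.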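 As to AC50: light microscopy image of cell morphology used as background control.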 Particulars: primary human endothelial cells (HUVEC). A digest of the protocol: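 Endothelial cells from human umbilical vein were treated with test chemicals for 24 h and inspected by light microscopy for changes in cell conformation.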
Read-out in assay [5]: Pselectin, SELP (gene 6403)
The assay is described as follows: BSK_4H_Pselectin: BioMAP Diversity Plus: 4H Assay for Pselectin Biomarker Activity (AID 2283026). Particulars: primary human endothelial cells (HUVEC); actives raise or lower the signal. A digest of the protocol:
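Human vascular endothelium from umbilical vein; P-selectin measured by ELISA at 24 h post-dose, with cytotoxicity checked by sulforhodamine B total-protein staining in parallel cultures (0.1% SRB after 10% TCA fixation, read at 560 nm).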

The nature of assay [6]: BSK_4H_SRB: Viability Assessment in the BioMAP Diversity Plus: 4H Assay (AID 2283027).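 Also: cells exposed to compound for 24 h before staining.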 Particulars: primary human endothelial cells (HUVEC). A digest of the protocol:
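Human umbilical vein endothelial cells were dosed with chemical and, after 24 h, fixed with 10% TCA, stained with 0.1% sulforhodamine B, and read at 560 nm to give total protein as a cytotoxicity measure. Bidirectional fitting relative to DMSO control.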

A short description of assay [7]: BSK_BE3C_SRB: Viability Assessment in the BioMAP Diversity Plus: BE3C Assay (AID 2283028).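 As to AC50: fitted both ways so AC50 may mark signal gain or loss versus DMSO.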 The following applies: primary human bronchial epithelial cells. The procedure, abridged: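 Human bronchial epithelial primary cells in confluent culture, 24 h after chemical dosing; total protein by 0.1% SRB staining after 10% TCA fixation, read at 560 nm. Bidirectional fitting versus DMSO baseline.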

Read-out in assay [8]: Urokinase-type plasminogen activator receptor (uPAR), PLAUR (gene 5329)
The assay is described as follows: BSK_4H_uPAR: BioMAP Diversity Plus: 4H Assay for Urokinase-type plasminogen activator receptor (uPAR) Biomarker Activity (AID 2283030). The following applies: primary human endothelial cells (HUVEC); actives raise or lower the signal. A digest of the protocol:
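Human umbilical vein endothelial cells in the 4H system, 24 h after chemical dosing. Cell-surface uPAR measured by ELISA, fitted in both directions versus DMSO; cytotoxicity checked by SRB total protein in parallel cultures.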

Read-out in assay [9]: Human Leukocyte Antigen - DR isotype (HLADR), HLA-DRA (gene 3122)
Put plainly: BSK_BE3C_HLADR: BioMAP Diversity Plus: BE3C Assay for Human Leukocyte Antigen - DR isotype (HLADR) Biomarker Activity (AID 2283032). The following applies: primary human bronchial epithelial cells; actives raise or lower the signal. A digest of the protocol:
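Signal came from an ELISA for HLA-DR in human bronchial epithelial primary cells harvested 24 h after treatment; gain- and loss-of-signal fitting used DMSO controls as reference.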

Read-out in assay [10]: Vascular cell adhesion molecule 1 (VCAM1), VCAM1 (gene 7412)
Put plainly: BSK_4H_VCAM1: BioMAP Diversity Plus: 4H Assay for Vascular cell adhesion molecule 1 (VCAM1) Biomarker Activity (AID 2283033).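 Also: cell-surface VCAM-1 protein measured by ELISA.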 The following applies: primary human endothelial cells (HUVEC); actives raise or lower the signal. The procedure, abridged:
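Endpoint derived from bidirectional fitting against DMSO controls of VCAM-1 ELISA signal in umbilical vein endothelial cells sampled at 24 h following treatment.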

Read-out in assay [11]: Interferon-gamma inducible Protein 10 (IP10), CXCL10 (gene 3627)
The assay is described as follows: BSK_BE3C_IP10: BioMAP Diversity Plus: BE3C Assay for Interferon-gamma inducible Protein 10 (IP10) Biomarker Activity (AID 2283034). The following applies: primary human bronchial epithelial cells; actives raise or lower the signal. A digest of the protocol: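 Using primary human bronchial epithelial cultures, the assay captures IP-10 by ELISA one day (24 h) after exposure. Parallel SRB staining of total protein flags overt cytotoxicity. Fits run bidirectionally relative to DMSO.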

Read-out in assay [12]: Monokine induced gamma interferon (MIG), CXCL9 (gene 4283)
Put plainly: BSK_BE3C_MIG: BioMAP Diversity Plus: BE3C Assay for Monokine induced gamma interferon (MIG) Biomarker Activity (AID 2283035). Particulars: primary human bronchial epithelial cells; actives raise or lower the signal. The procedure, abridged: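 ELISA read-out of MIG in human lung bronchial epithelial primary cultures, 24 h post-dosing. Bidirectional curve fit vs DMSO baseline.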

Read-out in assay [13]: Transforming growth factor beta 1 (TGFb1), TGFB1 (gene 7040)
Put plainly: BSK_BE3C_TGFb1: BioMAP Diversity Plus: BE3C Assay for Transforming growth factor beta 1 (TGFb1) Biomarker Activity (AID 2283036;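 also: TGF-b1 protein level measured by ELISA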). Particulars: primary human bronchial epithelial cells; actives raise or lower the signal. A digest of the protocol: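 In this human primary bronchial epithelial system, an ELISA quantified TGF-b1 one day after dosing. Endpoint changes in either direction were fitted relative to DMSO.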

Read-out in assay [14]: urokinase plasminogen activator (uPA), PLAU (gene 5328)
Put plainly: BSK_BE3C_uPA: BioMAP Diversity Plus: BE3C Assay for urokinase plasminogen activator (uPA) Biomarker Activity (AID 2283038).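 As to outcome: uPA protein level quantified by ELISA in cell cultures; uPA read one day after compound addition.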 Particulars: primary human bronchial epithelial cells; actives raise or lower the signal. The procedure, abridged:
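Primary human bronchial epithelial cells, uPA measured by ELISA 24 h after dosing. Bidirectional change relative to DMSO; cytotoxicity checked in parallel cultures by sulforhodamine B total-protein staining.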

Read-out in assay [15]: Urokinase-type plasminogen activator receptor (uPAR), PLAUR (gene 5329)
Put plainly: BSK_BE3C_uPAR: BioMAP Diversity Plus: BE3C Assay for Urokinase-type plasminogen activator receptor (uPAR) Biomarker Activity (AID 2283039).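 Also: cells exposed to compound for one day before measurement.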 The following applies: primary human bronchial epithelial cells; actives raise or lower the signal. A digest of the protocol: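 A uPAR ELISA serves as the readout, taken 24 h after treating primary human bronchial epithelial cells. Responses in either direction are fitted against DMSO, which defines baseline activity.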

Read-out in assay [16]: Interleukin-6 (IL6), IL6 (gene 3569)
Put plainly: BSK_CASM3C_IL6: BioMAP Diversity Plus: CASM3C Assay for Interleukin-6 (IL6) Biomarker Activity for (AID 2283040). The following applies: primary human coronary artery smooth muscle cells; actives raise or lower the signal.

Read-out in assay [17]: Tissue plasminogen activator (tPA), PLAT (gene 5327)
The assay is described as follows: BSK_BE3C_tPA: BioMAP Diversity Plus: BE3C Assay for Tissue plasminogen activator (tPA) Biomarker Activity (AID 2283041).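 As to outcome: tPA level quantified by ELISA one day after compound addition.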 Particulars: primary human bronchial epithelial cells; actives raise or lower the signal. The procedure, abridged:
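Bidirectional curve fitting relative to DMSO defined activity, with tPA detected by ELISA in chemically treated human bronchial epithelial primary cells at 24 hours.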

Read-out in assay [18]: Thrombomodulin, THBD (gene 7056)
The assay is described as follows: BSK_3C_Thrombomodulin: BioMAP Diversity Plus: 3C Assay for Thrombomodulin Biomarker Activity (AID 2283029). Particulars: primary human endothelial cells (HUVEC); actives raise or lower the signal. A digest of the protocol: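 Thrombomodulin ELISA, human primary HUVEC, 24 h post-dose; data fitted in both directions relative to DMSO.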

Read-out in assay [19]: Vascular endothelial growth factor receptor 2 (Homo sapiens) (UniProt P35968)
The assay is described as follows: BSK_4H_VEGFRII: BioMAP Diversity Plus: 4H Assay for Vascular endothelial growth factor receptor 2 (VEGFR2) Biomarker Activity (AID 2283031). Particulars: primary human endothelial cells (HUVEC); actives raise or lower the signal. A digest of the protocol:
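Primary human umbilical vein endothelial cells (4H system), 24 h exposure; cell-surface VEGFR2 measured by ELISA. Bidirectional fitting versus DMSO; cytotoxicity checked in parallel by SRB total-protein staining.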

Read-out in assay [20]: Plasminogen activator inhibitor-1 (PAI1), SERPINE1 (gene 5054)
The assay is described as follows: BSK_BE3C_PAI1: BioMAP Diversity Plus: BE3C Assay for Plasminogen activator inhibitor-1 (PAI1) Biomarker Activity (AID 2283037). The following applies: primary human bronchial epithelial cells; actives raise or lower the signal. The procedure, abridged: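 PAI-1 biomarker levels in treated human bronchial epithelial cells are determined by ELISA at 24 h. Both increases and decreases relative to DMSO are fitted.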

Chain of human Vitamin D Receptor (VDR), VDR (gene 7421) (P11473 whole entry, looked up, the tested form may be a part): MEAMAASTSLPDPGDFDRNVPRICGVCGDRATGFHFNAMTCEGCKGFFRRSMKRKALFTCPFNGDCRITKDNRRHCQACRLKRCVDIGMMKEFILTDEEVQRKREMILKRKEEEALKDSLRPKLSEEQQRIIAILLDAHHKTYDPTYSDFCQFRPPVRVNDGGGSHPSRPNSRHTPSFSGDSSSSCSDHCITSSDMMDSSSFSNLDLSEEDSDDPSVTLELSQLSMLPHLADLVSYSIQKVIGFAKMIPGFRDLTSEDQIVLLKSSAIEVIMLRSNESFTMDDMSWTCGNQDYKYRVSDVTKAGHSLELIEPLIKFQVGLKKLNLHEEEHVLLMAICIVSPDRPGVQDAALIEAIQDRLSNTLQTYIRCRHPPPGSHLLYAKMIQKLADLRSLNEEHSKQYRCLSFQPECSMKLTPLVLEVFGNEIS

Consider `COc1c(Cl)ccc(Cl)c1C(=O)O`, for which the compound was classed as inactive in [1], in [2], in [3], in assay [4], in [5] and in assay [6]. For the same compound, the result in assay [7], in [8], in assay [9], in assay [10], in [11] and in assay [12] was inactive. For the same compound, the outcome in [13], in [14], in assay [15], in [16] and in assay [17] was inactive.

`CC(C)(C)[C@@H](O)[C@@H](Cc1ccc(Cl)cc1)n1cncn1`: the outcome in assay [2], in [3], in assay [5], in assay [6], in [7] and in assay [18] was inactive. The result in assay [8], in assay [19], in assay [9], in assay [10], in assay [11] and in assay [12] was inactive. The outcome in [13], in assay [14], in assay [15], in [16] and in assay [17] was inactive. Also, the half-maximal activity concentration (AC50) in assay [4] was 39 µM (active).

As to `CCCCC(CC)CN1C(=O)C2C3C=CC(C3)C2C1=O` (configuration not stated), the half-maximal activity concentration (AC50) in [2] was 16.9 µM (active); in [3] it was 15.9 µM (active); in assay [7] it was 17.3 µM (active); in [9] it was 15.7 µM (active); in assay [11], 18.2 µM (active). In addition, the result in [4], in [5], in assay [6], in assay [8], in assay [19] and in [10] was inactive. The result in [12], in assay [13], in assay [14], in assay [15], in assay [16] and in assay [17] was inactive.

As for `S=C([S-])NCCNC(=S)[S-].[Mn+2]`, the outcome in assay [2], in assay [3], in assay [6], in [7], in assay [18] and in assay [8] was inactive. For the same compound, the result in assay [19], in [10], in assay [11], in assay [12], in assay [13] and in [20] was inactive. In addition, the outcome in assay [14], in [15] and in assay [17] was inactive. The AC50 is 39 µM (active) in assay [4], 27.8 µM (active) in [5], 30.5 µM (active) in assay [9] and 12.2 µM (active) in assay [16].

For the compound `COC(=O)c1ccc(I)cc1S(=O)(=O)NC(=O)Nc1nc(C)nc(OC)n1`, the result in [2], in assay [3], in assay [4], in [5], in assay [6] and in assay [7] was inactive. Besides, the result in assay [8], in [19], in assay [9], in [10], in [11] and in assay [12] was inactive. Also, the result in [13], in [14], in assay [15], in assay [16] and in assay [17] was inactive.

`CCNc1nc(N)nc(Cl)n1`: the result in assay [2], in assay [3], in assay [4], in assay [5], in [6] and in [7] was inactive. The outcome in assay [8], in [19], in [9], in [10], in [11] and in assay [12] was inactive. Besides, the outcome in assay [13], in assay [15], in [16] and in [17] was inactive. Moreover, the concentration at half-maximal activity (AC50) in assay [14] is 10.9 µM (active).

Turning to `COC(=O)CSc1cc(N=c2sc(=O)n3n2CCCC3)c(F)cc1Cl`, the outcome in [2], in [3], in assay [4], in [5], in assay [6] and in assay [7] was inactive. Further, the outcome in assay [8], in assay [19], in assay [9], in assay [10], in assay [11] and in assay [12] was inactive. The result in [13], in assay [14], in assay [15] and in assay [16] was inactive. Further, the AC50 in assay [17] was 0.79 µM (active).
